DT40 TDP1 no CPT – qHTS for Inhibitors of human tyrosyl-DNA phosphodiesterase 1 (TDP1): qHTS in cells in absence of CPT. Potency, µM (titrated, usually from 46.2 µM), inactives show at the top dose activity change, negative = growth inhibition, most hits filed as inhibitors. 420,000 tested, 15% active. DT40 Tdp1-/- hTDP1 cells, no CPT, ATP luminescence, 48 h; note: % is set by controls: 0 for no effect and ±100 for the full control effect; nearly all actives have a fitted effect of over 55% in size
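A cellular qHTS used chicken DT40 cells lacking endogenous Tdp1 but carrying stably transfected human TDP1. Compounds were applied without camptothecin, and cell growth kinetics were judged by ATP-dependent luminescence after ≥48 hr.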
HepG2 viability – qHTS for Inhibitors of TGF-b: Cytotox Counterscreen; HepG2 CAGA-GFP viability, ATP luminescence, 18 h; Potency, µM (series often up to 46.1 µM), without a hit: at the highest dose activity change, negative = cytotoxicity, most hits filed as cytotoxic; 410,000 tested, 0.76% active; AID 588856, 2011
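HepG2 CAGA-GFP cells (1000/well, DMEM with 1% FBS) received compound, then TGF-beta at 500 pg/mL final, and were incubated 18 hours at 37 degrees C. Viability was read by CellTiter-Glo luminescence. Media-only wells were set as complete cell-killing and DMSO as no toxicity.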
HT1080NT lethal – qHTS for induction of synthetic lethality in tumor cells producing 2HG: qHTS for the HT-1080-NT fibrosarcoma cell line. 360,000 tested, 1.6% active. Potency, µM (series often up to 46.1 µM), without a hit: at the highest dose activity, negative = less viability, hits mostly cytotoxic. HT-1080-NT fibrosarcoma viability, CellTiter-Glo ATP luminescence, 48 h;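 note: NT is the 2HG producing partner of a matched IDH1 knockdown line; 0% = DMSO-treated cells and -100% = media-only wells without cells; nearly all actives have a fitted effect of over 55% in size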
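Fibrosarcoma NT cells, 750 per well in 5% FBS RPMI, were exposed to compound for 48 hours. Viability: CellTiter-Glo luminescence.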
DT40 TDP1 CPT – qHTS for Inhibitors of human tyrosyl-DNA phosphodiesterase 1 (TDP1): qHTS in cells in presence of CPT. chicken DT40 Tdp1-/-;hTDP1 cells + 20 nM CPT, ATP luminescence, 48 h. Potency, µM (titrated, usually from 46.2 µM), inactives show top-dose activity change, negative = growth inhibition, actives largely listed as inhibitors. 420,000 tested, 12% active. AID 686979, 2013; note: % is set by controls: 0 for no effect and ±100 for the full control effect; nearly all actives have a fitted effect of over 55% in size
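Chicken DT40 Tdp1-/- cells complemented with human TDP1, 400 cells/well, exposed to compounds plus 20 nM camptothecin for at least 48 h at 37 C; viability read as ATP content by CellTiter-Glo luminescence.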
TGFb SMAD3 inh – qHTS for Inhibitors of TGF-b. HepG2 CAGA-GFP TGF-b/SMAD3 reporter, GFP fluorescence, 18 h; TGF-beta stimulated, 500 pg/mL final. AID 588855, 2011. 410,000 tested, 1.2% active. Potency, µM (titrated, usually from 46.1 µM), for inactives: at the top dose activity, negative = inhibition, hits mostly inhibitors; note: % is set by controls: 0 for no effect and ±100 for the full control effect; nearly all actives have a fitted effect of over 65% in size
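Smad-responsive CAGA-GFP expression was quantified in HEPG2 cells exposed to compounds and 500 pg/mL final TGF-beta for 18 h at 37 degrees C; unstimulated wells defined full inhibition.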
HT1080 IDH1KD tx – qHTS for induction of synthetic lethality in tumor cells producing 2HG: qHTS for the HT-1080-IDH1KD cell line; HT-1080 IDH1 knockdown viability, ATP luminescence, 48 h; Potency, µM (titrated, usually from 46.1 µM), for the others: at the top dose activity, negative = toxicity, hits mostly cytotoxic; 360,000 tested, 2% active;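 note: 0% = DMSO wells and -100% = cell-free medium wells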
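Using the IDH1-knockdown HT-1080 line run in the same batch and compound series as the NT line, viability after 48 h at 37 °C was determined by CellTiter-Glo luminescence and expressed as % activity.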
Active calls of the source: *; i = inactive; ? = inconclusive; . = no result shown. A selection: hits, their analogues and other compounds. The true share with any hit is near 17%. Calls come from the whole dose curve; as a rule, active = well fitted curve in the direction sought with a large enough effect; inconclusive = small, poorly fitted or top-dose-only effect, or another doubt; inactive = no such curve, though single readings can be large; an effect the other way counts as inactive or inconclusive. Potency is the fitted concentration of half-maximal effect.

SMILES	DT40 TDP1 no CPT	HepG2 viability	HT1080NT lethal	DT40 TDP1 CPT	TGFb SMAD3 inh	HT1080 IDH1KD tx
COc1cccc(Cn2c(=O)c(-c3cccs3)nc3cnc(Nc4ccccc4)nc32)c1	-5%	.	.	7%	.	.
CCCCCCNS(=O)(=O)c1ccc(NC(=O)C2CCCO2)cc1 (stereo not drawn)	10µM*	-19%	1%	9.2µM*	?	3%
Cn1c(N2CCCC2)nc2c1c(=O)n(Cc1ccc(Cl)cc1)c(=O)n2C	?	-33%	-12%	?	-8%	-8%
Cc1ccc([C@H]2C(C(=O)O)=CC[C@@H](c3ccc(C)cc3)N2S(=O)(=O)c2ccccc2C)cc1	?	-29%	-2%	?	-8%	-12%
CCc1nc2ccc(C(=O)NCc3ccccc3OC)cn2c1N(CC)CCN(C)C	-9%	-9%	0%	-3%	9%	-4%
CCCNC(=O)C1(C)CCCN(Cc2cccc(C#N)c2)C1 (stereo not drawn)	21µM*	3%	3%	18µM*	-3%	?
O=c1c(Br)c(N2CCCC2)cnn1-c1ccccc1	-4%	26%	11%	-3%	-3%	0%
CCOC(=O)C1(CC2CC2)CCN(Cc2cc(Cl)c(O)c(OC)c2)CC1	-29%	2%	-2%	6%	-1%	0%
CC(C)(C)N(Cc1ccccc1)C(=O)c1ccc(Cl)cc1[N+](=O)[O-]	?	-20%	-1%	-26%	-12%	13%
O=C(Nc1nnc(-c2ccco2)o1)c1ccc(Cl)cc1	13µM*	-28%	?	?	5%	?
CCC(CC)C(=O)N(C)c1c(C)nc2c(OCCC3CCCCC3)cccn12	5.2µM*	-87%	-12%	7.3µM*	?	-21%
Cc1ccc(O)c(CNCCNCc2cc(C)ccc2O)c1	13µM*	-64%	?	10µM*	?	?
CCOc1ccccc1CNC(=O)C1CCN(C(=O)N2CC(C)Oc3ccc(C)cc32)CC1 (stereo not drawn)	?	-31%	-2%	21µM*	-29%	0%
Cc1ccc(/C(O)=C/c2nc3ccccc3oc2=O)cc1	?	-2%	-12%	-27%	?	23µM*
COc1ccc(NC(=O)c2ccco2)cc1NC(=O)c1cccc(C)c1OC	12µM*	-4%	.	21µM*	0%	.
CS(=O)(=O)N(CC(=O)N1CCCCCC1)c1ccc(Br)cc1	-22%	-5%	12%	-24%	-8%	8%
O=C(c1ccccc1)c1ccc2nc(-c3ccc(NC(=O)c4ccccc4F)cc3)[nH]c2c1	3.3µM*	-45%	?	3.7µM*	?	?
CN1C(=O)NC(=O)C1c1ccccc1 (stereo not drawn)	-21%	1%	3%	3%	6%	-10%
CC(C)N1C(=O)CC2(CC[N+](C)(CCOC(=O)C(c3ccccc3)c3ccccc3)CC2)C1=O (stereo not drawn)	-3%	14%	1%	1%	-14%	9%
CCOC(=O)c1c(NC(=O)C2C3CCC(O3)C2C(=O)O)sc2c1CCC(CC)C2 (stereo not drawn)	-18%	-16%	14%	-17%	-2%	7%
COc1cccc(Cn2nnc(C(=O)Nc3cc(Cl)ccc3OC)c2N)c1	16µM*	-21%	-21%	23µM*	3%	?
CCOc1cc(/C=N\Nc2ccc([N+](=O)[O-])cc2)ccc1OCC(=O)Nc1ccc(C)c(C)c1	15µM*	12%	-1%	23µM*	i	3%
COc1ccc(C2CC(c3ccccc3)=NN2C(=O)COC(=O)C2CC2)cc1 (stereo not drawn)	?	-21%	1%	-6%	-9%	11%
Cc1cccc(-n2c(=O)cc(N3CCN(c4ccc(F)cc4)CC3)[nH]c2=O)c1	18µM*	5%	0%	?	8%	1%
Cc1cccc(Nc2nc(N)c([N+](=O)[O-])c(N3CCN(C)CC3)n2)c1	?	1%	-6%	?	31%	0%
SMILES	DT40 TDP1 no CPT	HepG2 viability	HT1080NT lethal	DT40 TDP1 CPT	TGFb SMAD3 inh	HT1080 IDH1KD tx
CCC(=O)c1ccc(N2CCCCC2)c(F)c1	16%	5%	9%	-2%	17%	1%
Cc1ccc(-n2ncc(C(=O)N3CCN(c4ccccn4)CC3)c2C2CCN(C(=O)OC(C)(C)C)CC2)cc1	?	8%	.	?	-14%	.
Cc1cc(N=Cc2c(O)n(-c3cccc(C(F)(F)F)c3)c(=O)c3ccccc23)no1	23µM*	2%	-2%	18µM*	1%	0%
C[C@H](NC(=O)c1ccccc1)C(=O)OCC(=O)Nc1ccc(Cl)cn1	-26%	-37%	6%	-9%	-13%	8%
CC1=CC(=O)C=CC1=Nc1ccc(N(C)C)cc1	0.92µM*	-91%	?	1µM*	25µM*	?
C=C(C)COc1ccc(-c2nc(N)ncc2-c2ccc(OC)c(OC)c2)c(O)c1	?	-13%	-32%	?	0%	-21%
Oc1cccc(/C=N/N(Cc2ccccc2)c2ccccc2)c1	?	13µM*	?	-25%	?	18µM*
C/C(=N\NC(=O)CSCc1ccc([N+](=O)[O-])cc1)c1ccccc1	16µM*	32%	-3%	?	-2%	0%
